The record followed here is PubChem BioAssay.

Unmarked numbers belong to inactive results. For some of these results: Results with a measured potency or affinity are listed apart. Active and inactive are the calls of the source. Unless noted, no rule for the calls is given here.

A short description of test [1]: antimalarial activity against Dd2 strain (AID 2302;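 active = growth inhibition above 50% at the single 2 µM test dose, taken to imply half-maximal potency below 2 µM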;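 also: 0% = DMSO untreated growth and 100% = chloroquine plus artemisinin killed control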). The conditions noted are these: P. falciparum Dd2 in RBCs, LDH growth readout, 72 h; at 2 µM; stronger effect = higher value.
The nature of test [2]: HepG2 cytotoxicity, primary screen, cytotoxicity control for P. falciparum antimalarial project, cell-based, ATP luminescence (AID 2303;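 active = inhibition above 50%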;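 also: 0% = DMSO wells and 100% = digitonin-killed cells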). Conditions: HepG2 viability, 24-48 h, at 10 µM, stronger effect = higher value.
For test [3], the target named is L-lactate dehydrogenase (Plasmodium falciparum (isolate CDC / Honduras)) (UniProt Q27743). Description: PfLDH activity inhibition – cell lysate, 3D7 strain, counter-screen for P. falciparum growth inhibition project (AID 2304).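 Also: 0% = vehicle and 100% = reference inhibitor.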 The conditions noted are these: P. falciparum 3D7 crude extract, LDH APAD/NBT absorbance; at 2 µM; stronger effect = higher value.
Test [4] is described as follows: inhibition of 3D7 malaria parasite growth – strain 3D7 (AID 2306).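 Also: 0% = DMSO wells and 100% = chloroquine plus artemisinin control wells.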 Conditions: P. falciparum 3D7 erythrocytic growth, LDH absorbance, 72 h; at 2 µM; stronger effect = higher value.
Test [5] concerns the target Calcium-dependent protein kinase 1 (Plasmodium falciparum (isolate 3D7)) (UniProt P62344). Description: PfCDPK1 kinase inhibitors, biochemical, TCAMS library (AID 1159585; cut-off not given, nearly all actives have IC50 up to about 0.98 µM;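 also: inhibitors leave more ATP so luminescence rises with inhibition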). Conditions: recombinant PfCDPK1, Kinase-Glo ATP depletion luminescence.
In test [6] the target is Plasmodium falciparum protein kinase 6 (PK6, PF3D7_1337100) (UniProt Q8IDW1). The test is described as follows: PfPK6 kinase inhibitors, biochemical, TCAMS library (AID 1159586). The conditions noted are these: recombinant PfPK6, Kinase-Glo ATP depletion luminescence.
Test [7] deals with Protein kinase 7 (PK7), Plasmodium falciparum 3D7 (PF3D7_0213400) (UniProt Q7YTF7). The test is described as follows: inhibition of Plasmodium PK7 catalytic activity – biochemical, TCAMS antimalarial set, Kinase-Glo luminescence (AID 1159587). Conditions: recombinant PfPK7, Kinase-Glo ATP depletion luminescence.
The target in test [8] is Calcium-dependent protein kinase 4 (Plasmodium falciparum (isolate 3D7)) (UniProt Q8IBS5). Description: PfCDPK4 kinase inhibitors, biochemical, TCAMS library (AID 1159588; cut-off not given, nearly all actives have IC50 up to about 0.91 µM). The conditions noted are these: recombinant PfCDPK4, Kinase-Glo ATP depletion luminescence.
Chain of Calcium-dependent protein kinase 4 (Plasmodium falciparum (isolate 3D7)) (Q8IBS5 whole entry, looked up): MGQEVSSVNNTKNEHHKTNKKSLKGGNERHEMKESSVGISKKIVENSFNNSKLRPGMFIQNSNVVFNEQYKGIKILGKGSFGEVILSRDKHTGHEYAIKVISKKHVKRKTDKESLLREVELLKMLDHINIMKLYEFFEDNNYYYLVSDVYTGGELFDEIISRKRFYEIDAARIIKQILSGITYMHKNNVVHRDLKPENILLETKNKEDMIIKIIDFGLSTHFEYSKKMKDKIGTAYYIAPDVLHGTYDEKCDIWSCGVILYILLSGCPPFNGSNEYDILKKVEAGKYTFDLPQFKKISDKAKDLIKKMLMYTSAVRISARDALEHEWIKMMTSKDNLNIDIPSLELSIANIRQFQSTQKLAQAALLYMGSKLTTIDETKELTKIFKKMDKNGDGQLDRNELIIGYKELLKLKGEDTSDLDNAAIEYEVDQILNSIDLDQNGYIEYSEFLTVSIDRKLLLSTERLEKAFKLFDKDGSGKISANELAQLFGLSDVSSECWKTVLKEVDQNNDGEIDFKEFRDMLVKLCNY

Chain of L-lactate dehydrogenase (Plasmodium falciparum (isolate CDC / Honduras)) (Q27743 whole entry, looked up): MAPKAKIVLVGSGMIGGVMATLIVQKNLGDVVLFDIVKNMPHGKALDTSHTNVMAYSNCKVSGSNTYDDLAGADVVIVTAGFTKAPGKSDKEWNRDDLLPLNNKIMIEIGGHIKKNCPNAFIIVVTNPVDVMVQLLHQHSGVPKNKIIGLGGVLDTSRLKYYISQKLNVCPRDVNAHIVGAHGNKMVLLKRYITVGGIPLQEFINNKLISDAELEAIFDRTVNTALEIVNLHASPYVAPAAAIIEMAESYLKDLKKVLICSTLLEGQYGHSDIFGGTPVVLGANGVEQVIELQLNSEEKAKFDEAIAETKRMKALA
Chain of Protein kinase 7 (PK7), Plasmodium falciparum 3D7 (PF3D7_0213400) (Q7YTF7 1-343): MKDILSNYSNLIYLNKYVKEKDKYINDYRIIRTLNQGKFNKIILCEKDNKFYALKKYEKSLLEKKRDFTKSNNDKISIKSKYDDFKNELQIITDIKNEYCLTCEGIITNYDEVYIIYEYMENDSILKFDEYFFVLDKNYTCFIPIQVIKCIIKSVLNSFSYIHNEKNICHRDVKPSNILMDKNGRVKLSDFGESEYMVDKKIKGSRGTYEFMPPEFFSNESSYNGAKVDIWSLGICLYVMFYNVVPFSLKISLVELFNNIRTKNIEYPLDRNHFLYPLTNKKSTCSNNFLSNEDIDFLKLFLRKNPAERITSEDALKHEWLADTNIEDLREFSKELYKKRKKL
Chain of Calcium-dependent protein kinase 1 (Plasmodium falciparum (isolate 3D7)) (P62344 whole entry, looked up): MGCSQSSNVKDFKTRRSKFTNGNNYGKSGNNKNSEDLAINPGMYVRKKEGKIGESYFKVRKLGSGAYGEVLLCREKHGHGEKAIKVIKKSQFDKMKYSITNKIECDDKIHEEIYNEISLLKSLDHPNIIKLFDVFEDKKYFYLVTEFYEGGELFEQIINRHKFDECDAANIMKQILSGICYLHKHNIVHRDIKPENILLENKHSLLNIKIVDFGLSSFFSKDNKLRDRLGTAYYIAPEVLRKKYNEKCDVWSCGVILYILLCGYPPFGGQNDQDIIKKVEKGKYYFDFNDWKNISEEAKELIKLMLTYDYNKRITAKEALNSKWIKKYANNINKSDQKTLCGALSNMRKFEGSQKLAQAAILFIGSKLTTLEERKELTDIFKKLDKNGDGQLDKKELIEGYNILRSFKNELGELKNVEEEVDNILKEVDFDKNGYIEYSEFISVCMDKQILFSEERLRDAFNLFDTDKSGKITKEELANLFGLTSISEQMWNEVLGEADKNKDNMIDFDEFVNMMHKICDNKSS
Chain of Plasmodium falciparum protein kinase 6 (PK6, PF3D7_1337100) (Q8IDW1 1-305): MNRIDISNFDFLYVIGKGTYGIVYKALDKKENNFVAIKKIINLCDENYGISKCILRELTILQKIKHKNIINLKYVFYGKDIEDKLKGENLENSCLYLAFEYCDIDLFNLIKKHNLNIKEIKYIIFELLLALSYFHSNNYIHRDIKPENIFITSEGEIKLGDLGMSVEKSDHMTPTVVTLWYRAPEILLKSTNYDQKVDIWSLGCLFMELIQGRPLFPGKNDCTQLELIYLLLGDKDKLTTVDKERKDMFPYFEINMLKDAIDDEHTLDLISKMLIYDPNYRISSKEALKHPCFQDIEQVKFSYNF

As for `CC(=O)Nc1ccc(NC(=O)c2cc(-c3cc(Cl)ccc3O)n[nH]2)cc1`, the growth inhibition in test [1] and in test [4] was 100% (active) in each case. Also, the inhibition in test [2] is 1%; in test [3], -2%. In addition, the result in test [5], in test [6], in test [7] and in test [8] was inactive.

In the case of `CCN(CCNC(=O)C1CCN(c2cc(-c3cccc(C)c3)ncn2)CC1)Cc1ccccc1`, the growth inhibition is 72% (active) in test [1] and 83% (active) in test [4]. Further, the inhibition was 24% in test [2] and 2% in test [3]. Moreover, the result in test [5], in test [6], in test [7] and in test [8] was inactive.

Regarding `CN(c1ccccc1C(=O)Nc1cc(Cl)ccc1Oc1ccccc1)S(=O)(=O)c1ccccc1`, the growth inhibition in test [1] was 42%; in test [4] it was 99% (active). Also, the inhibition in test [2] is 47%; in test [3] it was 7%. Also, the result in test [5], in test [6], in test [7] and in test [8] was inactive.

`CN(C)CCOc1cc(NC(=O)Nc2ccc(-c3ccncc3)c(Cl)c2)ccc1I`: the growth inhibition in test [1] is 100% (active); in test [4], 101% (active). The inhibition in test [2] was 43%; in test [3] it was 4%. For the same molecule, the result in test [5], in test [6], in test [7] and in test [8] was inactive.

For the molecule `Cc1cc(N2CCCC2)nc(Nc2ccc(NC(=O)CC(C)C)cc2)n1`, the growth inhibition is 53% (active) in test [1] and 95% (active) in test [4]. Further, the inhibition in test [2] is 37%; in test [3], -1%. The result in test [5], in test [6], in test [7] and in test [8] was inactive.

Take `COc1ccc(CNCc2cccc(-c3cccc(-c4nc5ccccc5[nH]4)c3)c2)cc1`: the growth inhibition in test [1] was 50% (active); in test [4] it was 102% (active). The inhibition in test [2] was 24%; in test [3] it was 1%. In addition, the outcome in test [5], in test [6], in test [7] and in test [8] was inactive.

With `O=C(Nc1ccc(F)c(F)c1)c1ccc(CN2CCCN(Cc3cccc(F)c3)CC2)cc1`, the growth inhibition in test [1] was 12%; in test [4], 83% (active). The inhibition is 51% (active) in test [2] and -6% in test [3]. For the same molecule, the result in test [5], in test [6], in test [7] and in test [8] was inactive.

As for `CC(C)n1ncc2c(C(=O)N3CCCc4ccccc43)cc(-c3ccccc3)nc21`, the values for the growth inhibition in test [1] and in test [4] were 82% (active) and 100% (active), respectively. The inhibition in test [2] is 5%; in test [3], 2%. Besides, the outcome in test [5], in test [6], in test [7] and in test [8] was inactive.

Take `CCOc1c(OC)ccc2c1CCN(CCN1CCC(CNC(=O)c3ccc(-c4ccc(C#N)cc4)cc3)CC1)C2`: the growth inhibition is 61% (active) in test [1] and 92% (active) in test [4]. Besides, the values for the inhibition in test [2] and in test [3] were 45% and 7%, respectively. The outcome in test [5], in test [6], in test [7] and in test [8] was inactive.

Take `CCN(CC)CCN(Cc1ccc(-c2ccc(C(F)(F)F)cc2)cc1)C(=O)Cn1c(SCc2ccc(F)cc2)cc(=O)c2ccccc21`: the growth inhibition in test [1] was 70% (active); in test [4] it was 101% (active). In addition, the inhibition is 50% (active) in test [2] and -5% in test [3]. Moreover, the outcome in test [5], in test [6], in test [7] and in test [8] was inactive.

For the molecule `COc1ccc(/C=C/C(=O)N2CCc3cc4nccc(N5CCN6CCC[C@H]6C5)c4cc32)cc1`, the results for the growth inhibition in test [1] and in test [4] were 98% (active) and 100% (active), respectively. In addition, the inhibition is -3% in test [2] and -9% in test [3]. For the same molecule, the result in test [5], in test [6], in test [7] and in test [8] was inactive.

With `CCN1CCC(NCc2ccc(-c3ccc(Cl)cc3)cc2)CC1`, the growth inhibition in test [1] was 33%; in test [4], 100% (active). Further, the inhibition in test [2] is 25%; in test [3], -2%. The result in test [5], in test [6], in test [7] and in test [8] was inactive.

For `CCCC(C(=O)OCCNC)(c1ccccc1)c1ccccc1`, the values for the growth inhibition in test [1] and in test [4] were 96% (active) and 98% (active), respectively. In addition, the inhibition in test [2] and in test [3] was 7% each time. The result in test [5], in test [6], in test [7] and in test [8] was inactive.

Consider `O=C(Nc1ccccc1)OCCOc1ccc(CC2SC(=O)NC2=O)cc1` (stereo not given), for which the results for the growth inhibition in test [1] and in test [4] were -6% and 100% (active), respectively. The values for the inhibition in test [2] and in test [3] were 1% and -3%, respectively. Besides, the outcome in test [5], in test [6], in test [7] and in test [8] was inactive.

With `NC(=O)c1ccccc1OCC(=O)Nc1cccc(-c2ccc(-c3nc4ccccc4[nH]3)cc2)c1`, the growth inhibition in test [1] was 46%; in test [4], 95% (active). Moreover, the inhibition was 66% (active) in test [2] and 4% in test [3]. For the same molecule, the result in test [5], in test [6], in test [7] and in test [8] was inactive.

Turning to `COc1ccc(Cc2nc(N=C(N)Nc3ccccc3)ccc2OC)cc1`, the growth inhibition in test [1] was 68% (active); in test [4], 93% (active). Besides, the figures for the inhibition in test [2] and in test [3] were 40% and 2%, respectively. In addition, the result in test [5], in test [6], in test [7] and in test [8] was inactive.

`CCCCCCCCc1c(C)[nH]c(C)c(Cl)c1=O`: the growth inhibition was 95% (active) in test [1] and 96% (active) in test [4]. Moreover, the figures for the inhibition in test [2] and in test [3] were -4% and -3%, respectively. Also, the outcome in test [5], in test [6], in test [7] and in test [8] was inactive.

For `COc1ccc(-c2cnc(N)c(-c3ccc(C(N)=O)cc3)c2)cc1OC`, the growth inhibition in test [1] was 98% (active); in test [4] it was 96% (active). The inhibition was 11% in test [2] and 4% in test [3]. For the same molecule, the result in test [5], in test [6], in test [7] and in test [8] was inactive.

On to `COc1ccc2nccc(N(C)CC3(O)CCC(NCc4cc5c(cn4)OCCO5)CC3)c2n1` (stereo not given), for which the growth inhibition was 14% in test [1] and 99% (active) in test [4]. Besides, the inhibition is 1% in test [2] and -2% in test [3]. In addition, the outcome in test [5], in test [6], in test [7] and in test [8] was inactive.

With `CN(C)CCCNc1ncnc2c1[nH]c1ccc(Cl)cc12`, the values for the growth inhibition in test [1] and in test [4] were 3% and 99% (active), respectively. The inhibition in test [2] and in test [3] was 2% each time. The result in test [5], in test [6], in test [7] and in test [8] was inactive.
